Inhibition % data for 126 molecules are collected here from article PMC9574860, “Chemical Toolkit for PARK7: Potent, Selective, and High-Throughput” (Journal of Medicinal Chemistry, 2022).

The campaign covered roughly 7,900 compounds. About 400 (5.1%) showed an effect of 50% or more. Only a selection was taken, and strong results are over-represented in it overall.

Parkinson's disease protein 7 (PARK7/DJ1), sequence (Q99497 whole entry, looked up, the tested form may be a part): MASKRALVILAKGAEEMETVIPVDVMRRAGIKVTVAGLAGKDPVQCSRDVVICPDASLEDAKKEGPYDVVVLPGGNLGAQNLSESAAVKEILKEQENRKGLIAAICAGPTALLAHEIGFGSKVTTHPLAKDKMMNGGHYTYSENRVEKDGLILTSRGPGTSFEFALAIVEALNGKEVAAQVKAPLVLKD

The assay addresses Parkinson's disease protein 7 (PARK7/DJ1) (human, UniProt Q99497). The assay can be described thus: primary screen, percent inhibition; read as competition with a fluorescent probe by fluorescence polarization; higher = more effect of the substance. The following applies: 100 µM. In a few lines:
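Covalent fragments at 100 μM final were incubated 2 h with 0.2 μM PARK7, then 20 nM probe JYQ-107 added for a further 2 h. Fluorescence polarization read at 480/520 nm; relative FP loss versus reference controls gave remaining enzyme activity.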
As for `N#Cc1nccnc1N1CCc2c(F)ccc(F)c2C1`, the Inhibition % was 41%.
In the case of `C=CC(=O)N1CCOC[C@@H]1CC(C)C`, the Inhibition % is on record as 6.89%.
With `N#Cc1ccc(Cl)c(Cl)n1` the figure was 5.12%; with `O=C(CCl)NCC(=O)c1cccs1`, 15.1%.
With `CN(CC(=O)Nc1cccc(Cl)c1)C(=O)CCl`, the Inhibition % is 93.8%.
For the molecule `Cc1cccc(OCC(=O)Nc2ccc(S(=O)(=O)F)cc2)c1`, the Inhibition % is listed as 9.17%.
The value for `COc1ncc(B2OC(C)(C)C(C)(C)O2)cn1` was 4.41%; that for `COc1ccc(B2OC(C)(C)C(C)(C)O2)c(C#N)c1` was 7.16%.
As for `C=CC(=O)NC1CC(NC(=O)C2CCC2)C1` (stereo not drawn), the Inhibition % came out at 7.98%.
As to `O=S(=O)(F)c1ccc(S(=O)(=O)Nc2cccc(F)n2)cc1`, the Inhibition % was found to be 54.7%.
With `O=C(CCl)NNC(=O)C1CC1`, the Inhibition % was found to be 1.1%.
`Cc1ccc(N)cc1B1OC(C)(C)C(C)(C)O1`: the Inhibition % is reported as 14.1%.
With `Fc1ccc(C2=NOC(CCl)C2)cc1` (stereo not drawn) the figure was -2.86%; with `Cc1cc(C=C(C#N)C(=O)N2CCC2)c(C)n1CC(C)C`, -2.1%; with `C=CC(=O)N[C@H](C(=O)O)c1ccccc1`, 3.77%.
With `Cc1nonc1C(=O)CCl` the figure was 97.9%; with `Cc1ccc([N+](=O)[O-])cc1NC(=O)CCl`, 18.4%.
For the molecule `O=S1(=O)CCCC(CCl)C1` (stereo not drawn), the Inhibition % is -4.37%.
As to `CN(C(=O)c1cc(C(N)=O)cs1)C1CC(C)(C)OC1=O` (stereo not drawn), the Inhibition % came to 7.6%.
Consider `C=CC(=O)NC1C2CCOC2C12CCC2` (stereo not drawn), for which the Inhibition % turned out to be 8.04%.
On to `O=C(Cn1nc(-c2ccccc2)oc1=O)N1CCSCC1`, for which the Inhibition % came out at 5.67%.
For the molecule `Cl.O=C(CCl)Nc1cccnn1`, the Inhibition % came out at 26.1%.
`O=C(CCl)Nc1ccc(F)cc1F`: the Inhibition % stood at 23.9%.
Take `CCOc1cc(C)ccc1S(=O)(=O)n1cccn1`: the Inhibition % came out at 0.108%.
For `N#Cc1ccc(NCC2CCN(CC(F)(F)F)C2)cn1` (stereo not drawn), the Inhibition % was 5.73%.
Consider `O=C1CCN1c1ccccc1`, for which the Inhibition % is 5.28%.
For `N#Cc1c(-c2ccccc2)nc(S)[nH]c1=O`, the Inhibition % is given as 13.2%.
With `C=CC(=O)N1CCC(C(=O)N(C)c2ccccc2)C1` (stereo not drawn) the figure was 9.62%; with `N#Cc1nccnc1SC1CCCC1`, 6.92%; with `O=S(=O)(F)c1cccc(S(=O)(=O)Nc2ncccn2)c1`, 16.8%.
The value for `C=CC(=O)NC(CO)C1CCCO1` (stereo not drawn) was 6.87%.
For the molecule `C=CC(=O)Nc1cnn(C2CCOCC2)c1C`, the Inhibition % was determined as 8.19%.
Turning to `N#CC1(NC(=O)CCl)CCC1`, the Inhibition % was determined as 20.1%.
Take `CN(CC1CC1)C(=O)CCl`: the Inhibition % amounted to 50.3%.
For the molecule `CCN(CC)C(=O)Oc1ccc(N2CCCC2)cc1`, the Inhibition % is reported as -3.98%.
The value for `O=C(CCl)Nc1cccc(Cl)c1` was 34.6%; that for `O=C(CCl)NC(=O)c1cccs1` was 23.4%; that for `O=C1N(c2ccccc2)C(c2ccco2)C1(F)F` (stereo not drawn) was 3.32%.
The value for `O=C(CCl)c1ccc2c(c1)COC2` was 72.7%; that for `O=C(CCl)NCc1cccc(Oc2ccccc2)c1` was 22.5%; that for `O=C(CCl)c1ccc2[nH]c(=O)oc2c1` was 2.68%.
Consider `O=S(=O)(F)c1ccc(S(=O)(=O)Nc2ccncc2F)cc1`, for which the Inhibition % is 17.6%.
`Cn1ccc(NS(=O)(=O)C=Cc2ccc(Cl)cc2)n1`: the Inhibition % came out at 11.2%.
As for `O=C(CCl)NCc1cccs1`, the Inhibition % came out at 3.94%.
The value for `Cc1ccc(CN(C)C(=O)CCl)c(C)c1` was 65.7%; that for `Cn1ccc(NS(=O)(=O)c2cccc(S(=O)(=O)F)c2)n1` was 97.7%; that for `O=C(O)CNS(=O)(=O)C=Cc1ccccc1` was 84.3%.
Regarding `Cl.O=C(CCl)Nc1ncc[nH]1`, the Inhibition % is on record as 1.78%.
For the molecule `COc1ccc(CN(C)C(=O)CCl)cc1`, the Inhibition % was determined as 61.5%.
For `C=CC(=O)Nc1ccc2nc(C3CC3)oc2c1`, the Inhibition % turned out to be 11.6%.
On to `Cc1ccc(OC2CCCC2)c(B(O)O)c1`, for which the Inhibition % is listed as 2.59%.
With `COc1cc(SC#N)ccc1O` the figure was 15.4%; with `CC1(C)OB(c2cccc(OC(F)F)c2)OC1(C)C`, 3.49%; with `O=C1OCCC1N1CCN(c2nccs2)CC1` (stereo not drawn), 2.57%.
For `CC(NC(=O)Oc1ccccc1)C(=O)O` (stereo not drawn), the Inhibition % was 10.1%.
The value for `CCN(C(=O)CCl)c1nc2ccccc2s1` was 24.6%; that for `Cc1cccc2c(=O)[nH]c(C(Cl)=Cc3ccnn3C)nc12` was 6.42%; that for `Cc1cc(C=C(C#N)C(=O)O)c(C)n1CC1CCCO1` (stereo not drawn) was 11.7%.
On to `O=C(CCl)Nc1cccc(NC(=O)c2ccccc2)c1`, for which the Inhibition % is 7.84%.
With `CC(=O)c1ccc(F)c(B2OC(C)(C)C(C)(C)O2)c1` the figure was 5.97%.
Consider `Cl.ClCCc1nc2ccccc2[nH]1`, for which the Inhibition % is recorded as 3.05%.
With `CC(c1ccccc1)N(C)C(=O)Cn1cnc(C#N)n1` (stereo not drawn), the Inhibition % is on record as 7.46%.
With `CN1CCC2(CCCN2C(=O)c2cccc(S(=O)(=O)F)c2)CC1` the figure was 10.6%; with `COC(=O)c1sccc1NC(=O)CCl`, 3.83%.
As for `O=C(CSC(F)(F)F)Nc1cccc(S(=O)(=O)F)c1`, the Inhibition % is 99.8%.
As to `Cn1cc(C(C)(C)C(=O)Nc2cccc(S(=O)(=O)F)c2)cn1`, the Inhibition % was found to be 88.2%.
As to `Oc1ccnc(S)n1`, the Inhibition % was 2.99%.
Take `CNC1CCCN(C(=O)C=Cc2cncc(F)c2)C1` (stereo not drawn): the Inhibition % worked out at 29.3%.
`O=C(c1cccs1)N1CCC(CS(=O)(=O)F)C1` (stereo not drawn): the Inhibition % is recorded as 97.1%.
Regarding `CC(C)C1NC(=O)C12CCCCCC2` (stereo not drawn), the Inhibition % is given as 9.56%.
On to `O=C(CCl)Nc1ncc([N+](=O)[O-])s1`, for which the Inhibition % is 96.3%.
Take `O=C(CCl)NC1CCN(C(=O)CCc2ccccc2)CC1`: the Inhibition % is 11.9%.
`N#CC(=Cc1ccc(CSC(F)F)o1)C(N)=O`: the Inhibition % worked out at 16.4%.
For `CC1CC(N2CCCCC2Cn2cncn2)C(=O)O1` (stereo not drawn), the Inhibition % is 1.57%.
Regarding `Cc1ccc2oc(C#N)nc2c1`, the Inhibition % is reported as 9.34%.
With `O=c1[nH]c(-c2ccc(S(=O)(=O)F)cc2)nc2ccccc12`, the Inhibition % worked out at 13%.
Take `CNC(=O)C(NC(=O)CCl)c1ccccc1` (stereo not drawn): the Inhibition % amounted to 8.83%.
`Cc1cc(S(=O)(=O)F)ccc1C(=O)O`: the Inhibition % was determined as 85.1%.
With `C=CC(=O)N1CCOCC1c1nnc(C(C)C)o1` (stereo not drawn) the figure was 10%; with `Cc1nnc(S)c(C#N)c1C`, 53.3%.
With `O=C(Nc1ccccc1)NC1CN(c2ccccc2)C1=O` (stereo not drawn) the figure was 5.74%; with `COc1ccc(-c2ccncc2)cc1B(O)O`, 6.7%; with `CC1CC(n2cnc3c2c(=O)n(C)c(=O)n3C)C(=O)O1` (stereo not drawn), 8.16%.
The value for `N#CC1COCCN1C(=O)c1cccc(S(=O)(=O)F)c1` (stereo not drawn) was 93.6%; that for `O=C(c1ccccc1)N1CC(S(=O)(=O)F)C1` was 35.6%; that for `CN1C(=O)Cc2cc(C(=O)CCl)ccc21` was 83.4%.
Turning to `Cc1ccc(C(=O)CCl)s1`, the Inhibition % was 28.1%.
With `Cn1ncc(C(=O)Nc2cccc(S(=O)(=O)F)c2)c1C#N` the figure was 4.68%; with `C=CC(=O)NCC1CCCOC1c1ccc(C)cc1` (stereo not drawn), 9.55%; with `CC(C)Cc1nc(C#N)c(NCc2ccncc2)o1`, 6.94%.
Take `O=C(CCl)N1c2ccccc2OCC1c1ccccc1` (stereo not drawn): the Inhibition % is 28.9%.
As to `Cc1cccc(C)c1NC(=O)Cn1cnc(C#N)n1`, the Inhibition % is given as 6.38%.
Turning to `C=CC(=O)N1Cc2ccccc2OC(C)(C)C1`, the Inhibition % amounted to 13.6%.
As for `CN(Cc1ccc(-c2ccc(Cl)cc2)o1)C(=O)CCl`, the Inhibition % worked out at 79.2%.
Consider `CC1CC1C(=O)N1CC(CS(=O)(=O)F)C1` (stereo not drawn), for which the Inhibition % was 16.8%.
For `Cc1ccc(C(C)NC(=O)Cn2cnc(C#N)n2)cc1C` (stereo not drawn), the Inhibition % was 3.5%.
The value for `CC1CN(C(=O)CN2CCSC2=O)C(C)CO1` (stereo not drawn) was 4.59%; that for `O=C1CC2(CCCC2)N1` was 4.3%; that for `N#Cc1nc(-c2ccc(Cl)c(Cl)c2)oc1N` was 5.93%.
As to `CC(Cl)Cc1cc2ccc(O)cc2oc1=O` (stereo not drawn), the Inhibition % worked out at 12.3%.
Turning to `Cc1ccc(-n2cnc(Cl)c2C#N)cc1`, the Inhibition % is 6.79%.
Regarding `CN(CC(=O)Nc1ccc(Cl)cc1)C(=O)CCl`, the Inhibition % was 75.9%.
With `Cc1ccc2cccc(OC(=O)N3CCCC3)c2n1` the figure was 13.5%; with `N#Cc1ncn(CCOc2ccccc2Cl)n1`, 8.15%; with `Cc1ccoc1C(=O)Nc1cccc(S(=O)(=O)F)c1`, 7.02%.
As to `O=C(CCl)NC(=O)Nc1ccccc1F`, the Inhibition % was -2.13%.
On to `CC1(C)CC(OS(C)(=O)=O)CCO1` (stereo not drawn), for which the Inhibition % turned out to be 8.17%.
`C=CC(=O)NCC1(C)CCOC2(CCC2)C1` (stereo not drawn): the Inhibition % was determined as 13.5%.
On to `C=CC(=O)N1CCC(NC(C)=O)(c2nc(C)cs2)C1` (stereo not drawn), for which the Inhibition % turned out to be 5.8%.
In the case of `CC(c1cc2ccccc2o1)N(C)C(=O)CCl` (stereo not drawn), the Inhibition % turned out to be 96.1%.
With `CC(=O)Nc1ccc(OC(=O)N2CCCC2)cc1`, the Inhibition % is 8.48%.
`N#Cc1ccc(N2CCOC(c3cccs3)C2)cn1` (stereo not drawn): the Inhibition % was found to be 4.98%.
Consider `O=c1[nH]nc(-c2ccc(F)cc2)o1`, for which the Inhibition % is 6.22%.
With `N#Cc1ncccc1Cl` the figure was 0.27%.
Consider `C=CC(=O)N1CCC(OC)C(C)C1` (stereo not drawn), for which the Inhibition % was determined as 4.37%.
In the case of `C=CC(=O)NC1CCC2(CC1)CC2(F)F` (stereo not drawn), the Inhibition % was found to be 3.45%.
For the molecule `NC(=O)Cc1ccc(C(=O)CCl)s1`, the Inhibition % turned out to be 97.4%.
The value for `Cc1ccc(C=CS(=O)(=O)Nc2cc(C)nn2C)cc1` was 20%; that for `Cc1oncc1Cn1c(-c2ccncc2)noc1=O` was 59.3%; that for `O=C(c1ccccc1)N1CCN(C(=O)n2ccnc2)CC1` was 2.18%.
With `O=c1[nH]nc(S)n2cccc12` the figure was 26.7%.
As to `O=C(CCl)Nc1ccc2[nH]c(C(F)(F)F)nc2c1`, the Inhibition % turned out to be 45%.
As to `N#Cc1nc(N2CCCC(N3CCNC3=O)C2)ccc1Cl` (stereo not drawn), the Inhibition % turned out to be 1.45%.
For `CCCc1nnc(NS(=O)(=O)c2cccc(S(=O)(=O)F)c2)o1`, the Inhibition % was 98.8%.
Consider `C=CC(=O)N1CC(C)S(=O)(=O)C(C)C1` (stereo not drawn), for which the Inhibition % worked out at 5.08%.
The value for `Cc1ccc(B2OC(C)(C)C(C)(C)O2)c(C#N)c1` was -0.714%.
